Experimental data taken from PubChem BioAssay (Tox21).
Several values for one entry are separate records, joined by “and”; a condition that tells them apart may be missing. Equal entries are not always repeated. Results filed as inconclusive are left out. Some compounds were tested as several samples or in several runs, with calls that do not always agree. Activity calls are given as the source filed them. Unless noted, the call rests on the fitted dose curve; in most records, active means well fitted curve in the direction sought with a large enough effect in the repeat runs; inconclusive means weak or mixed curves; inactive means no such curve, though single readings can be large; an effect the other way counts as inactive or inconclusive.

Tests used:
[1] = qHTS assay to identify small molecule antagonists of the sonic hedgehog signaling (Shh) pathway (AID 1259369; calls by dose curve; further: nearly all actives have a fitted effect of over 45% in size; further: potency means the concentration at half of the fitted maximal effect)
Summary of the method: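 Antagonist mode: compound added to 3T3 Gli1-Luc cells followed by conditioned-medium stimulation, 24 h at 37 C, 5% CO2. Inhibition taken as loss of Gli1-driven luciferase luminescence.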

[2] = qHTS assay to identify small molecule agonists of the androgen receptor (AR) signaling pathway in the presence of an antagonist - cell viability counter screen (AID 1259379);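 further: MDA-kb2 human breast cancer cells carrying an MMTV luciferase reporter; series mostly up to about 92 µM; nearly all actives have a fitted effect of over 25% in size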
Summary of the method: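 Cytotoxicity counter-screen run in the same wells as the nilutamide-challenged (3.0 µM final) AR agonist assay in MDA-kb2 cells. Compounds tested at 15 concentrations for 16 h, 37 °C without CO2; CellTiter-Fluor fluorescence read.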

[3] = qHTS assay to identify small molecule agonists of the estrogen receptor beta (ER-beta) signaling pathway - cell viability counter screen (AID 1259380); further: nearly all actives have a fitted effect of over 30% in size; further: potency means the concentration at half of the fitted maximal effect
Summary of the method: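 Cell viability counter screen: CellTiter-Glo luminescence (30 min, room temperature) measured in the same wells as the beta-lactamase readout, after 16 hr compound exposure at 37C of ER-beta-bla HEK293T cells in 2% charcoal-stripped FBS medium.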

[4] = qHTS assay to identify small molecule antagonists of the estrogen receptor beta (ER-beta) signaling pathway - cell viability counter screen (AID 1259382); further: nearly all actives have a fitted effect of over 55% in size; further: potency means the concentration at half of the fitted maximal effect
Summary of the method: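 Cytotoxicity was measured in the same wells by CellTiter-Glo luminescence after 30 min at room temperature. Cells were ER-beta-bla HEK293T in charcoal-stripped serum, given compound together with 1 nM E2 and incubated 16 h at 37C.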

[5] = molecular target: Estrogen receptor (Homo sapiens) (UniProt P03372); experiment: qHTS assay to identify small molecule agonists of the estrogen receptor alpha (ER-alpha) signaling pathway in the presence of an antagonist (AID 1259383; calls by dose curve; further: top concentration of the series differs between compounds; nearly all actives have a fitted effect of over 15% in size)
Summary of the method: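 Agonist-mode confirmation run in the presence of 10.0nM (final) ICI-182,780 antagonist. The reporter was ERE-driven luciferase in VM7Luc4E2 cells, grown in charcoal-stripped serum. Cells were exposed to 15-concentration compound series for 22hr, then ONE-Glo luminescence was read.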

[6] = qHTS assay to identify small molecule agonists or antagonists of the thyroid stimulating hormone receptor (TSHR) signaling pathway - wild type cell line counter screen (AID 1259384; calls by dose curve)
Summary of the method: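 Counter screen in untransfected Hek293: compounds (15-point titration, triplicate) plus phosphodiesterase inhibitor Ro20-1724 added after 18 h plating; 30 min RT. Intracellular cAMP via competitive d2/cryptate immunoassay, 1 h incubation.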

[7] = molecular target: Thyrotropin receptor (Homo sapiens) (UniProt P16473); experiment: qHTS assay to identify small molecule antagonists of the thyroid stimulating hormone receptor (TSHR) signaling pathway (AID 1259385; calls by dose curve; further: nearly all actives have a fitted effect of over 20% in size)
Summary of the method: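 Antagonist mode: compound-treated TSHR-expressing HEK293 cells were stimulated with 1.5 ng/mL TSH (final) in presence of Ro20-1724 for 30 min at RT. HTRF cAMP detection after 1 h; each compound tested at 15 concentrations, triplicate.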

[8] = qHTS assay to identify small molecule agonists of the estrogen receptor alpha (ER-alpha) signaling pathway in the presence of an antagonist - cell viability counter screen (AID 1259386); further: nearly all actives have a fitted effect of over 30% in size; further: potency means the concentration at half of the fitted maximal effect
Summary of the method: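 Compounds tested at 15 concentrations for 22 h at 37C alongside 10.0nM (final) ICI-182,780 antagonist, in VM7Luc4E2 cells grown in phenol red-free, charcoal-stripped medium. Viability read by CellTiter-Fluor fluorescence after 1 h reagent incubation.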

[9] = molecular target: Progesterone receptor (Homo sapiens) (UniProt P06401); experiment: qHTS assay to identify small molecule agonists of the progesterone receptor (PR) signaling pathway (AID 1346784; calls by dose curve; further: nearly all actives have a fitted effect of over 30% in size; further: potency means the concentration at half of the fitted maximal effect)
Summary of the method: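 Agonist mode, quantitative HTS format in a HEK 293T line expressing a UAS-controlled beta-lactamase reporter; 16 hr compound exposure at 37C in 2% charcoal-stripped FBS, then LiveBLAzer B/G FRET fluorescence.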

[10] = molecular target: Progesterone receptor (Homo sapiens) (UniProt P06401); experiment: qHTS assay to identify small molecule antagonists of the progesterone receptor (PR) signaling pathway (AID 1346795; active means well fitted inhibition curve with a large enough effect in the signal ratio in the repeat runs, not every such curve was filed as active; the % refers to the signal ratio)
Summary of the method: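 HEK293T PR-UAS-bla reporter cells in charcoal-stripped serum (2%) received compound after a 6 hr settling period, followed by R5020 agonist at 1 nM final; 16 hr incubation preceded the FRET substrate step and fluorescence measurement.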

[11] = qHTS assay to identify small molecule antagonists of the progesterone receptor (PR) signaling pathway - cell viability counter screen (AID 1346798); further: nearly all actives have a fitted effect of over 50% in size; further: potency means the concentration at half of the fitted maximal effect
Summary of the method: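 Same-well multiplex: after 16 hr at 37C with compound and R5020 stimulation, HEK293T cells carrying a UAS-bla reporter received LiveBLAzer substrate (2 hr RT), then CellTiter-Glo (30 min RT) for luminescent viability.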

[12] = qHTS assay to identify small molecule agonists of the progesterone receptor (PR) signaling pathway - cell viability counter screen (AID 1346799; calls by dose curve; further: nearly all actives have a fitted effect of over 45% in size; further: potency means the concentration at half of the fitted maximal effect)
Summary of the method: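 Counter screen for cytotoxicity: compound-treated PR-UAS-bla HEK293T cells (16 hr, 37C, 5% CO2) were assayed with CellTiter-Glo, luminescence measured after 30 min at room temperature.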

[13] = qHTS assay to identify small molecule antagonists of the TGF-beta/Smad signaling pathway - cell viability counter screen (AID 1346824); further: nearly all actives have a fitted effect of over 50% in size; further: potency means the concentration at half of the fitted maximal effect
Summary of the method: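 Cytotoxicity counter-screen run in the same wells as the beta-lactamase Smad reporter read: CellTiter-Glo luminescence after 30 min at room temperature. HEK 293T SBE-bla cells had 5 hr compound exposure at 37 C with TGF-beta1 (0.25 ng/mL stock).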

[14] = qHTS assay to identify small molecule agonists of the TGF-beta/Smad signaling pathway - cell viability counter screen (AID 1346829); further: nearly all actives have a fitted effect of over 45% in size; further: potency means the concentration at half of the fitted maximal effect
Summary of the method: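 Cytotoxicity counter screen: CellTiter-Glo luminescence (30 min, room temperature) measured in the SBE-bla HEK 293T reporter wells after 5 hr compound treatment at 37 C and the 2 hr substrate step.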

[15] = qHTS assay to identify small molecule agonists of the TGF-beta/Smad signaling pathway (AID 1346859; active means well fitted activation curve with a large enough effect in the signal ratio in the repeat runs, not every such curve was filed as active; the % refers to the signal ratio; further: series mostly up to about 77 µM)
Summary of the method: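 Smad-responsive beta-lactamase reporter cells (HEK 293T) received compounds from DMSO stocks after overnight attachment, were incubated 5 hr, then treated 2 hr with FRET substrate before dual-emission fluorescence measurement (405 nm excitation).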

[16] = molecular target: Thyrotropin-releasing hormone receptor (Homo sapiens) (UniProt P34981); experiment: qHTS assay to identify small molecule antagonists of the thyrotropin-releasing hormone receptor (TRHR) signaling pathway (AID 1346877; active means well fitted inhibition curve with a large enough effect in the repeat runs, not every such curve was filed as active; further: series mostly up to about 51 µM)
Summary of the method: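 Antagonist mode: after a 5 min room-temperature compound exposure, cells were stimulated with 1 nM (final) TRH. Dye-loaded TRHR-HEK293 cells were used, and calcium-dependent fluorescence was followed for 3 min, with 15-point titrations run in triplicate.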

[17] = molecular target: Thyrotropin-releasing hormone receptor (Homo sapiens) (UniProt P34981); experiment: qHTS assay to identify small molecule agonists of the thyrotropin-releasing hormone receptor (TRHR) signaling pathway (AID 1346891; calls by dose curve;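 further: HEK293 cells expressing TRHR with calcium dye readout; series mostly up to about 58 µM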)
Summary of the method: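 Agonist-mode calcium mobilisation screen: TRHR-transfected HEK293 cells cultured overnight (18 h), dye-loaded for 2 h at 37 °C, exposed to compounds, and monitored by fluorescence for 3 min.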

[18] = molecular target: Estrogen receptor beta (Homo sapiens) (UniProt Q92731); experiment: qHTS assay to identify small molecule agonists of the estrogen receptor beta (ER-beta) signaling pathway (AID 1259377; active means well fitted activation curve with a large enough effect in the signal ratio in the repeat runs, not every such curve was filed as active; the % refers to the signal ratio; further: potency means the concentration at half of the fitted maximal effect)
Summary of the method: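 A UAS-controlled beta-lactamase reporter in ER-beta-UAS-bla HEK293T cells reports receptor activation. Compounds act for 16 hr at 37C in 2% charcoal-stripped serum, and a FRET substrate is read by fluorescence after 2 hours.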

[19] = molecular target: Estrogen receptor beta (Homo sapiens) (UniProt Q92731); experiment: qHTS assay to identify small molecule antagonists of the estrogen receptor beta (ER-beta) signaling pathway (AID 1259378; active means well fitted inhibition curve with a large enough effect in the signal ratio in the repeat runs, not every such curve was filed as active; the % refers to the signal ratio)
Summary of the method: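 Antagonist mode: compounds added to beta-lactamase reporter HEK293T ER-beta-UAS cells stimulated with E2 (1nM final), 16 hr at 37C. LiveBLAzer B/G FRET substrate, 2 hours room temperature, fluorescence read-out.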

[20] = molecular target: Androgen receptor (Homo sapiens) (UniProt P10275); experiment: qHTS assay to identify small molecule agonists of the androgen receptor (AR) signaling pathway in the presence of an antagonist (AID 1259381; calls by dose curve; further: nearly all actives have a fitted effect of over 15% in size)
Summary of the method: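 Agonist-mode confirmation run against 3.0 uM final nilutamide: compounds titrated at 15 concentrations onto MDA-kb2 MMTV-luciferase reporter cells. Luminescence measured with ONE-Glo following 16 hr incubation, 37C, 0% CO2.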

Measured: Potency

Chain of Progesterone receptor (Homo sapiens) (P06401 whole entry, looked up): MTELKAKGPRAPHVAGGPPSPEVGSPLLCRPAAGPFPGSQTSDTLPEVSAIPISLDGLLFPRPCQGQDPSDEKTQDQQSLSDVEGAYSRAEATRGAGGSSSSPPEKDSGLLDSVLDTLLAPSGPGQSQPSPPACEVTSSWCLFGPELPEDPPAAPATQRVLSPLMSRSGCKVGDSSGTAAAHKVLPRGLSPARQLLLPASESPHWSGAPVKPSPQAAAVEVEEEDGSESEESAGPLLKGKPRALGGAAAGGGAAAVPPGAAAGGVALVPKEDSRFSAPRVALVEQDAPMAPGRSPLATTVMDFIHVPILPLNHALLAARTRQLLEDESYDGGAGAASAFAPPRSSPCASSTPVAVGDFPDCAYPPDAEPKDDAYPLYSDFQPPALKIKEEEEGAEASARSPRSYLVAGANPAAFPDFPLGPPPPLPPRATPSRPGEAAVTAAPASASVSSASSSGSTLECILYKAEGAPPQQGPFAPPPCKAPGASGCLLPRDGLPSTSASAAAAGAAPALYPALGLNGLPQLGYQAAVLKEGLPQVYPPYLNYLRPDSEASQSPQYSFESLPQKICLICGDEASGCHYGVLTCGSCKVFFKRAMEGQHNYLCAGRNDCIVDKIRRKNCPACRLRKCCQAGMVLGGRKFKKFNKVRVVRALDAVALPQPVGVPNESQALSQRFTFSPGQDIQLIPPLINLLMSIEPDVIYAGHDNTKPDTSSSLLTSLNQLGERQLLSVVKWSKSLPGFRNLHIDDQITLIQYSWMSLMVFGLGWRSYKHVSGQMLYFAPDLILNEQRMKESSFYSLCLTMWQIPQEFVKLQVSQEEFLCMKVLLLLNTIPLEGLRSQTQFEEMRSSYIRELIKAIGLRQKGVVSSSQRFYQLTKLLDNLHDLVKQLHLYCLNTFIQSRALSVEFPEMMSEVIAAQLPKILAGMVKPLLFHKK
Chain of Thyrotropin-releasing hormone receptor (Homo sapiens) (P34981 whole entry, looked up): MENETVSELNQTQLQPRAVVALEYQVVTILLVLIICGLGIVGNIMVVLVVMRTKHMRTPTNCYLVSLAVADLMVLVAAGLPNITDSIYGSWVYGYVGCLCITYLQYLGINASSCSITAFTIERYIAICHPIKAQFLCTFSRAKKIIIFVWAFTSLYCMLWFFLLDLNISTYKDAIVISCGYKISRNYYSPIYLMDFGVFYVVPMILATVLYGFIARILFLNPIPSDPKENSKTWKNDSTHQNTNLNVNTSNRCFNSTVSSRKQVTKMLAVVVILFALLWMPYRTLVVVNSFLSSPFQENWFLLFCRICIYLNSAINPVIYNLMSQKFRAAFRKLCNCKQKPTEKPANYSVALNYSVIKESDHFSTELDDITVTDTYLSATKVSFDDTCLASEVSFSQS
Chain of Estrogen receptor beta (Homo sapiens) (Q92731 whole entry, looked up): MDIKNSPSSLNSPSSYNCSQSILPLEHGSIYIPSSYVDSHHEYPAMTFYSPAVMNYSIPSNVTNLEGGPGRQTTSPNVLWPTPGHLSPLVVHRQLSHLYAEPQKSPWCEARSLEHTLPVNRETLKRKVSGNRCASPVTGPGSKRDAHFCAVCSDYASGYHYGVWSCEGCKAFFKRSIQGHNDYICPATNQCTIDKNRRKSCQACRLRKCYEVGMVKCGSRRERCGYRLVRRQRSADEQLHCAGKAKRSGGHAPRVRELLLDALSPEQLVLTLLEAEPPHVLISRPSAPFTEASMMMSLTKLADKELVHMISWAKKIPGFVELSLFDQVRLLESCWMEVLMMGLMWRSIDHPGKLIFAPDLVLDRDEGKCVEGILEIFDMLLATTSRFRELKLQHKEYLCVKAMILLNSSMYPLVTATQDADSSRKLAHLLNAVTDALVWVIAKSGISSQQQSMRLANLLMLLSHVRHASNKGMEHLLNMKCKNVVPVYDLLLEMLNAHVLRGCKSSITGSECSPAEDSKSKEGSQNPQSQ
Chain of Estrogen receptor (Homo sapiens) (P03372 whole entry, looked up): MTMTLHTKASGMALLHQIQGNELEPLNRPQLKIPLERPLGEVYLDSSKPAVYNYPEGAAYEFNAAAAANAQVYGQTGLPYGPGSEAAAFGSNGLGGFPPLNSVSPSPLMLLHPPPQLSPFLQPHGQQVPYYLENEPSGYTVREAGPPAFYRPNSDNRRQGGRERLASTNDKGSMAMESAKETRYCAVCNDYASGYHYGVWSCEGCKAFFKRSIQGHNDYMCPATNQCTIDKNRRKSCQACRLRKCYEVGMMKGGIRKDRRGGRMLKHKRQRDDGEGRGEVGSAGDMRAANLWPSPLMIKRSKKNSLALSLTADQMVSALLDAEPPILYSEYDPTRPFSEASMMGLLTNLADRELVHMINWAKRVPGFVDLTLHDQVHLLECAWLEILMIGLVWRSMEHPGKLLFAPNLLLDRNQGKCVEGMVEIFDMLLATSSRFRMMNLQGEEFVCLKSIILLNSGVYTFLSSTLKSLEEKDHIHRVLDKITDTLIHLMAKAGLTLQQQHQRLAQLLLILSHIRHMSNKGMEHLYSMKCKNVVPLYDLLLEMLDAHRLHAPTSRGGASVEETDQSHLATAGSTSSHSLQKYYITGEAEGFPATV
Chain of Thyrotropin receptor (Homo sapiens) (P16473 whole entry, looked up): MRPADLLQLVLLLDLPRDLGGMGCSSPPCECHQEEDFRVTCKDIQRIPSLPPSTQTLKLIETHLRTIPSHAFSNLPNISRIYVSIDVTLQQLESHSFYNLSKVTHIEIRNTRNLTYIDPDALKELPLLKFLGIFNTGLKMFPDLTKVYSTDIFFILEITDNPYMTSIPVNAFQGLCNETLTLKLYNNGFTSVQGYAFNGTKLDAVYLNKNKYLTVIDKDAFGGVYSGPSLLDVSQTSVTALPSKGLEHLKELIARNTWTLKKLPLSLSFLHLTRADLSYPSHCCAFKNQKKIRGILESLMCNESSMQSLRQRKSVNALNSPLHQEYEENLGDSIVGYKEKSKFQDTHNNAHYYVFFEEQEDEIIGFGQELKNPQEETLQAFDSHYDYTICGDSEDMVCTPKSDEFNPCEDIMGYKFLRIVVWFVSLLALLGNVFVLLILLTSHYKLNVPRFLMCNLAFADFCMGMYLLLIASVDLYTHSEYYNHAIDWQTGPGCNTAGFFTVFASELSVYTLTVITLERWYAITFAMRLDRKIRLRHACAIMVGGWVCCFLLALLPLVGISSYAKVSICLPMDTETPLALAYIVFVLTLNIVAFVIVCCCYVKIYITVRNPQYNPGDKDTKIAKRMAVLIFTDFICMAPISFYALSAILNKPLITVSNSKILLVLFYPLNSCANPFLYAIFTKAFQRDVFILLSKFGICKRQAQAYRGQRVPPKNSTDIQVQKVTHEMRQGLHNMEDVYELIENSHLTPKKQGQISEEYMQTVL
Chain of Androgen receptor (Homo sapiens) (P10275 whole entry, looked up): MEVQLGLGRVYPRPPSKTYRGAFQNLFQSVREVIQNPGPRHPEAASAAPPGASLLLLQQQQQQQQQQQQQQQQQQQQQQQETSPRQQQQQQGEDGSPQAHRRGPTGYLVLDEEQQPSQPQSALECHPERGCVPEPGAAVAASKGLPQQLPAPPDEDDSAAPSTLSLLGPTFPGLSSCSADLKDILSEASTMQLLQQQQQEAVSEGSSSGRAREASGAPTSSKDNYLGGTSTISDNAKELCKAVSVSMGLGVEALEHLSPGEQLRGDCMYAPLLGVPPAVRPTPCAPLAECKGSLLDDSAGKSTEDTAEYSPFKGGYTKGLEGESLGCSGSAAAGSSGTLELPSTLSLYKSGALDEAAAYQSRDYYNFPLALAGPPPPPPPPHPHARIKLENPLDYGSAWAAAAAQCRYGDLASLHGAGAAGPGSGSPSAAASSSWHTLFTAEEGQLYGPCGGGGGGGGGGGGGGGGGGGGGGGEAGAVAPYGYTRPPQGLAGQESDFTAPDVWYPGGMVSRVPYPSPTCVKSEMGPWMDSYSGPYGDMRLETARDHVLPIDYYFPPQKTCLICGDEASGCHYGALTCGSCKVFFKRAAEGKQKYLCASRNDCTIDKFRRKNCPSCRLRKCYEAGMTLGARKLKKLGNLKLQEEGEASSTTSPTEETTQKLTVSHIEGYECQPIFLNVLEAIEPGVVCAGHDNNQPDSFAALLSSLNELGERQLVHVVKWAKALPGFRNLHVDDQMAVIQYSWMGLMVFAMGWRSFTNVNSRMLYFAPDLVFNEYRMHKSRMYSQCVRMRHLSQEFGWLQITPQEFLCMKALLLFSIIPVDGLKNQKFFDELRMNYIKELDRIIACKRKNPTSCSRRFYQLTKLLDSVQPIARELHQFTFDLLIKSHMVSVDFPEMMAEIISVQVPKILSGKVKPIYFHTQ

CCCCCCCCCCCCCCCl
not listed: [18] | [19] | [20]
inactive: all other assays above

C=CC(C)(CCC=C(C)C)OC(=O)c1ccccc1N (centres undefined)
not listed: [3] | [5] | [14] | [18] | [19] | [20]
inactive: all other assays above

O=C(Cc1ccccc1)c1ccccc1
not listed: [13] | [18] | [19] | [20]
inactive: all other assays above

CCCCC#N
not listed: [18] | [19] | [20]
inactive: all other assays above

OCCSSCCO
not listed: [6] | [7] | [10] | [11] | [18] | [19] | [20]
inactive: all other assays above

C[C@]12CC[C@H]3[C@@H](CCC4=CC(=O)CC[C@@H]43)[C@@H]1CC[C@@H]2OC(=O)CCc1ccccc1
inactive: [4] | [6] | [7] | [8] | [11] | [13] | [14] | [15]
active: [18] 3.35 µM | [9] 1.5 µM

OC[P+](CO)(CO)CO
31 µM (active) and inactive: [1]
not listed: [2] | [5] | [18] | [19] | [20]
inactive: all other assays above

CC(Oc1cccc(Cl)c1)C(=O)O (centres undefined)
not listed: [1] | [2] | [5] | [18] | [20]
inactive: all other assays above

O=C1NC(=O)C(=O)C(=O)N1
not listed: [1] | [16] | [17] | [18] | [19] | [20]
inactive: all other assays above

COc1cc(C[C@@H](C)N)c(OC)cc1Br
active: [3] 35.3 µM
not listed: [1] | [4] | [10] | [11] | [12] | [18] | [19] | [20]
inactive: all other assays above

CC(Cc1ccccc1)NCc1ccccc1Cl (centres undefined)
not listed: [2] | [18] | [19] | [20]
inactive: all other assays above

[Cl-].[Cl-].[Hg+2]
active: [1] 34.2 nM and 243 nM | [3] 5.42 µM and 3.86 µM | [4] 4.31 µM and 4.86 µM | [8] 54.2 µM and 27.3 µM | [11] 4.83 µM and 2.43 µM | [12] 5.42 µM and 2.17 µM | [13] 24.4 µM and 54.9 µM | [14] 54.7 µM and 54.9 µM
inactive: [15]

CCOP(=O)(SC(C)CC)N1CCSC1=O (centres undefined)
not listed: [2] | [5] | [18] | [19] | [20]
inactive: all other assays above

CC(C)C1(C)N=C(c2ncccc2C(=O)O)NC1=O (centres undefined)
not listed: [2] | [3] | [10] | [11] | [14] | [18] | [19] | [20]
inactive: all other assays above

C[C@H]1[C@@H]2Cc3ccc(O)cc3[C@@]1(C)CCN2C
not listed: [1] | [2] | [3] | [5] | [11] | [20]
inactive: all other assays above

FC(Cl)(Cl)C(F)(Cl)Cl
not listed: [2] | [10] | [16] | [17] | [18] | [19] | [20]
inactive: all other assays above

N#CC1(N=NC2(C#N)CCCCC2)CCCCC1
active: [1] 21.7 µM
not listed: [2] | [5] | [10] | [18] | [19] | [20]
inactive: all other assays above

CC(CC(C(N)=O)(c1ccccc1)c1ccccc1)N(C)C (centres undefined)
not listed: [1] | [3] | [5] | [18] | [19]
inactive: all other assays above

CCCC[N+](CCCC)(CCCC)CCCC
not listed: [2] | [6] | [7] | [18] | [19] | [20]
inactive: all other assays above

CCOC(=O)c1cncn1C(C)c1ccccc1 (centres undefined)
not listed: [2] | [13] | [14] | [16] | [17] | [18] | [19] | [20]
inactive: all other assays above

CC(C)OC(=O)Cc1ccccc1
not listed: [2] | [3] | [14] | [18] | [19] | [20]
inactive: all other assays above

CCC(C)(C)c1ccc(O)c(C(C)(C)CC)c1
inactive: [1] | [5] | [6] | [7] | [8] | [13] | [15] | [16] | [17]
active: [3] 21.4 µM and 24.3 µM | [4] 53.9 µM and 30.6 µM | [11] 60.4 µM and 30.6 µM | [12] 24.3 µM
